Reference: ChEMBL document CHEMBL4513216, “Probing the Open Global Health Chemical Diversity Library for Multistage-Active Starting Points for Next-Generation Antimalarials” (ACS Infect Dis, 2020)
In all, about 68,000 compounds went through this assay and about 2,700 (4%) showed an effect of 50% or more. The entries come from a sample that favours strong results as a whole.

System: Plasmodium berghei
Experiment: Screen against P. berghei liver stage (PbLuc), transformed with Luciferase, at 2uM
Type: functional, HepG2
Conditions: tested at 2 uM

Row | Structure (SMILES) | INHIBITION
1 | Cc1nsc(C(=O)NCCc2cccs2)n1 | 55.25%
2 | Cc1ccc2c(c1)C1(CCN(C(N)=O)CC1)CN2CC1CC1 | 52.12%
3 | CCc1nccn1C1CCCN(C(=O)c2cncnc2C)C1 (configuration not stated) | 4.41%
4 | COc1ccc(CN2CCC(c3cc(O)nc(C)n3)C2)c(OC)c1 (configuration not stated) | 52.01%
5 | CCc1nnsc1C(=O)NCCc1nnc2n1CCC2 | -8.74%
6 | CSc1nc2ncc3c(=O)n(CCN4CCCCC4)ccc3n2n1 | 8.9%
7 | O=C(N1CCc2ccccc2CC1)C1(O)Cc2ccccc2C1 | 32.93%
8 | CCC(C)(C)NC(=O)CN(Cc1cccc(O)c1)C1CCC(O)CC1 (configuration not stated) | 6.85%
9 | O=C(NCc1ccccn1)NCC(c1ccco1)N1CCCCC1 (configuration not stated) | -18.65%
10 | CC(=O)c1ccccc1-c1cc(C(=O)O)cc(S(=O)(=O)NC(C)C)c1 | 17.48%
11 | Nc1ncccc1CN1C[C@H]2CC[C@@H](C1)N(CC1CC1)C2=O | 70.26%
12 | Cc1n[nH]cc1CNC1CCN(c2cccc(C(F)(F)F)c2)CC1 | 78.72%
13 | Cc1cccc(C(=O)N2CCCC2c2c(C)n[nH]c2C)c1 (configuration not stated) | 41.84%
14 | Cc1nc(CCNC(=O)NC2CCCc3c2cnn3CCO)cs1 (configuration not stated) | -47.76%
15 | CSCCC(NC(N)=O)C(=O)NCc1ccc(-n2cccn2)cc1 (configuration not stated) | 50.42%
16 | COCC(=O)N1CCC2(CC1)COCCN2Cc1ccc(F)cc1 | -5.65%
17 | O=C(NCCCO)C1(N2CCCCC2)Cc2ccccc2C1 | -118.83%
18 | COCCN1CC[C@H]2CN(c3cc(OC)ncn3)C[C@@H]2C1=O | -25.53%
19 | CN(C)C(=O)c1cc2c(s1)CCN(C(=O)CCCN1CCCCC1)C2 | 17.2%
20 | CCCOc1ccc(CC2=NC(C)(CO)CO2)cc1 (configuration not stated) | -27.61%
21 | CC(NC(=O)N1CCSC(C)(C)C1)c1noc(-c2ccccc2)n1 (configuration not stated) | 29.13%
22 | NC(=O)c1nc2c(s1)CCN(Cc1ccccc1)CC2 | -14.74%
23 | O[C@@H]1C[C@@H](c2nc(-c3ccc(OC(F)(F)F)cc3)no2)N(CC2CC2)C1 | 13.92%

Row | Structure (SMILES) | INHIBITION
24 | COc1ccc(Oc2nccnc2C2CCN(C(C)=O)CC2)cc1 | 12%
25 | O=C(NCCn1cccc1)c1c(O)cc(F)cc1F | -5.53%
26 | CCOc1ccc2[nH]c(=O)c(CN3CCCC3c3ccccn3)cc2c1 (configuration not stated) | -97.01%
27 | Cc1cnn(CCNCc2nc(-c3ccccn3)no2)c1 | 13.36%
28 | COc1cc(C)nc(N2CCN(C(=O)CN(C)C(C)C)CC2)n1 | 10.22%
29 | CCOc1ccccc1CCNC(=O)NCC(O)c1cccs1 (configuration not stated) | -23.79%
30 | COc1cccc(CC(=O)N2CCCC(n3nc(C)cc3C)C2)c1 (configuration not stated) | 62.75%
31 | CCCN1CCC(c2cc(CCOc3ccc(C(F)(F)F)cc3)[nH]n2)C1 (configuration not stated) | 27.53%
32 | Cc1ccc(CNC(CN2CCN(C)CC2)c2ccccc2)cc1 (configuration not stated) | -10.6%
33 | NC(=O)c1csc(N2CCCC(c3nc4ccccc4[nH]3)C2)n1 (configuration not stated) | -41.06%
34 | Cc1nc(CNC(=O)Nc2cc(F)ccc2N2CCN(C)CC2)no1 | 29.53%
35 | CCc1nnsc1C(=O)NCc1c(C)nn(CCOC)c1C | 24.05%
36 | CNC(=O)CN1CCOCC2(CCCN(Cc3ccc(F)cc3)C2)C1 (configuration not stated) | 34.24%
37 | O=c1[nH]c2ccccc2c2c1CCO2 | -66.7%
38 | CS(=O)(=O)c1nccn1Cc1ccncc1 | -52.32%
39 | Cc1ccc2nc(CN(C)Cc3ccc(C)o3)cc(=O)n2c1 | 5.02%
40 | COc1ccccc1CC(=O)N1CCN(Cc2ccco2)C[C@@H]1C | 4.19%
41 | c1cnc(-c2noc(C3CN(Cc4ccsc4)C3)n2)cn1 | 5.39%
42 | O=C(CSc1ccccc1F)NS(=O)(=O)c1ccc2c(c1)OCCO2 | 12.81%
43 | Cn1cc(CC(=O)N2CCCC(n3cncn3)C2)cn1 (configuration not stated) | 38.76%
44 | Cc1ncc(CNC2CC(=O)N(CCc3cccc(Cl)c3)C2)n1C (configuration not stated) | -15.29%
45 | Cn1nc(C(=O)N2CCOCC2)cc1C(=O)Nc1ccc(Cl)cc1Cl | 61.02%
46 | CN(C)CC1(O)CCCN(c2noc(-c3ccccc3)n2)CC1 (configuration not stated) | 12.55%

Row | Structure (SMILES) | INHIBITION
47 | CCN(CC(=O)NCCc1nc(C)no1)Cc1ccc(Cl)cc1 | -45.29%
48 | CS(=O)(=O)Cc1ccc(Cl)cc1NCc1ccccc1F | 0.13%
49 | O=C(C1CCC2(CCN(c3nncs3)CC2)CO1)N1CCCC1 (configuration not stated) | -38.48%
50 | Cc1cc(C)nc(N2CCC(CNC(=O)c3cnccn3)CC2)n1 | 95.75%
51 | Cc1ncsc1CN1C[C@@H]2CN(Cc3cccnc3)CCO[C@@H]2C1 | 54.13%
52 | COc1cc(CCC(=O)N2CCC(c3cnccn3)CC2)on1 | -56.97%
53 | Cn1cccc1C(=O)NCc1cn2c(n1)CN(Cc1ccccn1)CC2 | 20.43%
54 | O=C(NCC1CC1)C1CCC2(CCN(C(=O)c3ccoc3)CC2)O1 (configuration not stated) | 36.99%
55 | CCn1c(CC2CCN(C(=O)c3cc(CC(C)C)on3)CC2)n[nH]c1=O | 55.25%
56 | Cc1cccc(CN2C[C@@H]3CN(C(=O)c4ccsc4)C[C@@H]3C2=O)n1 | -23.78%
57 | Cc1ccc2cc(C3(O)CCN(C)CC3)ccc2n1 | 8.88%
58 | O=C(c1ccc(F)cc1)N1CCN2C[C@H](OCc3ccccn3)C[C@H]2C1 | 15.58%
59 | Cc1ccccc1OCCCC(=O)N1CCCC(n2cncn2)C1 (configuration not stated) | 39.54%
60 | COCc1nnc(C(=O)N2CCC(N3CCCCC3)CC2)o1 | 57.89%
61 | O=C(c1ccco1)N1CCC2(CCC(=O)N2Cc2cccc(F)c2)CC1 | 33.16%
62 | COCCNC(=O)c1nnc2ccc(N3CCOCC3)cc2n1 | 26.54%
63 | COc1ccc(Cl)cc1CN(C)CC(=O)Nc1ccnn1C(C)C1CC1 (configuration not stated) | -13.72%
64 | COc1cc2[nH]c(=O)c(CN3CCC[C@H]3CO)cc2c(OC)c1OC | 63.1%
65 | Cc1nc2cc(C(=O)N3C[C@@H](NS(C)(=O)=O)[C@H](C(C)C)C3)ccc2[nH]1 | -1.71%
66 | CS(=O)(=O)N1CC2(CCN(C(=O)c3csnn3)CC2)c2ccccc21 | 54.01%
67 | Cc1nc(CN2CCCC(NCCc3ccccc3Cl)C2)no1 (configuration not stated) | 56.67%
